High-throughput results from PubChem.
Shiga inhibitor: A qHTS for Small Molecule Inhibitors of Shiga Toxin; Vero cells, Shiga toxin protein synthesis inhibition reporter; inhibition, % at 38.7 µM; 290,000 compounds, 9.2% hits; in the data active = inhibition mostly above about 28%, no sharp cut-off; inactive = mostly below about 43%; note: 0% is about no effect
AMA1 RON2 block: qHTS for Inhibitors of AMA1-RON; Towards Development of Antimalarial Drug Lead: Primary Screen | AlphaScreen AMA1-biotinylated RON2 peptide binding | 360,000 compounds, 0.2% hits | AID 720542, 2013 | Potency, µM (highest dose often 58.2 µM), for the others: at the highest dose activity change, negative = inhibition, hits mostly inhibitors; active = well fitted inhibition curve with a large enough effect; inconclusive = small, poorly fitted or top-dose-only effect; inactive = no such curve, though single readings can be large or run the other way;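 note: potency is the fitted concentration of half-maximal effect; 0% = vehicle wells and -100% = peptide control; nearly all actives have a fitted effect of over 45% in size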
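AMA1 (3D7) with his tag at 25 nM final met compounds first, then biotinylated RON2 peptide at 25 nM; detection used donor plus acceptor beads, 10 µg/mL apiece, read by AlphaScreen after 30 min at room temperature.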
Marburg entry inh: qHTS for inhibitors of binding or entry into cells for Marburg Virus. Potency, µM (series often up to 37.8 µM), inactives show at the top dose activity change, negative = inhibition, hits mostly inhibitors. 300,000 compounds, 1.8% hits. AID 540276, 2011. Marburg virus pseudotyped entry inhibition, cell reporter; calls by dose curve; tested in HEK293 cells; note: potency is the fitted concentration of half-maximal effect; % is set by controls: 0 for no effect and ±100 for the full control effect
LASV entry inh: qHTS for Inhibitors of binding or entry into cells for Lassa Virus; Lassa virus pseudotype entry inhibition, cell reporter; Potency, µM (series often up to 37.9 µM), inactives show top-dose activity change, negative = inhibition, actives largely listed as inhibitors; 300,000 compounds, 1.2% hits; AID 540256, 2011; calls by dose curve; tested in HEK293 cells; note: potency is the fitted concentration of half-maximal effect; % is set by controls: 0 for no effect and ±100 for the full control effect; nearly all actives have a fitted effect of over 50% in size
CHX counter: Cycloheximide Counterscreen for Small Molecule Inhibitors of Shiga Toxin | cell reporter, cycloheximide protein synthesis inhibition counterscreen | max response, % | 300,000 compounds, 12% hits; in the data active = max response mostly above about 13%, no sharp cut-off; inactive = mostly below about 14%; note: read at 38.3 µM for the half of the compounds with a filed dose; 0% is about no effect
* = called active by the depositor; ? = inconclusive; nt = no result given; + = active, no number; [ ] = dose if it differs, or a comment. This excerpt belongs to a sample that is enriched for hits.

SMILES	Shiga inhibitor	AMA1 RON2 block	Marburg entry inh	LASV entry inh	CHX counter
Cc1cnc(C(=O)OCC(=O)NC(C)c2ccccc2)cn1 (centres undefined)	nt	0.7%	nt	nt	nt
Cc1scc(C(=O)N/N=C/c2ccco2)c1C	53.1*	42.6%	4.3%	-1.6%	29.3*
O=C(Nc1cccc(Br)c1)c1ccc(Cl)c(S(=O)(=O)N2CCOCC2)c1	35.4	11.9%	?	?	21.3*
CC1=C(C(=O)Nc2ccccc2)C(c2cccn2C)n2ncnc2N1 (centres undefined)	nt	nt	nt	-6.4%[46.1 µM]	nt
Cc1cc(C)cc(NC(=O)Nc2cccnc2)c1	19.9	-4.2%	3.7%[46.1 µM]	-0.3%[46.1 µM]	14.6
Cc1ccc2nc(C3CCCN(C(=S)Nc4ccccc4C)C3)[nH]c2c1 (centres undefined)	29.5	10.4%	-9.8%	-25.5%	13.6
COc1ccc(-c2n[nH]c(=S)n2-c2ccc3c(c2)OCCO3)cc1OC	49.8*	84.2%	12.1%	0.6%	23.5*
N#Cc1cnc2nc(SCc3ccccc3)nn2c1	70.1*	13.7%	?	?	35.0*
CCOC(=O)c1c(C)[nH]c(N=Nc2ccc(OC)cc2)c1C	85.5*	27.6%	nt	nt	35.2*
CC(C)c1ccc(Cc2cnc(NC(=O)c3ccc4c(c3)CC(c3ccccc3)OC4=O)s2)cc1 (centres undefined)	nt	nt	0.0%[46.1 µM]	-2.2%[46.1 µM]	nt
Cc1c(NC(=O)C(C)OC(=O)c2ccc(NC(=O)CC#N)cc2)c(=O)n(-c2ccccc2)n1C (centres undefined)	nt	17.6%	8.7%[46.1 µM]	7.9%	nt
O=C1c2cccc(OCC(=O)N3CCCc4ccccc43)c2CCN1Cc1ccccc1	20.4	-4.1%	?	5.0%	14.2*
Cc1cc(C)c(S(=O)(=O)N/N=C/c2ccc3c(c2)OCO3)c(C)c1	22.1	-0.8%	-8.3%[46.1 µM]	1.2%[46.1 µM]	14.2*
CCOC(=O)c1c(S(=O)(=O)N2CCCC(C(=O)Nc3cccc(C#N)c3)C2)c(C)n(C)c1C (centres undefined)	nt	nt	nt	-6.9%[46.1 µM]	nt
Cc1nnc(SCC(=O)Nc2c(Cl)cccc2Cl)n(N)c1=O	nt	14.1%	12.2%	21.4%[46.1 µM]	nt
COc1cc(/C=C2/C(=N)N3N=C(C(C)C)SC3=NC2=O)ccc1OS(=O)(=O)c1ccccc1	49.3	51.2%	?	2.4%[46.1 µM]	8.7*
CSc1ccccc1NC(=O)CN(C)C(=O)COc1cccc2cccnc12	nt	-1.0%	nt	nt	nt
CCOc1ccccc1NS(=O)(=O)c1ccc2c(c1)CC(C)N2C(=O)C1CCC1 (centres undefined)	nt	nt	nt	-22.5%[46.1 µM]	nt
O=C(c1cc2ccccc2oc1=O)N(Cc1cccc(Br)c1)C1CCS(=O)(=O)C1 (centres undefined)	30.8	-2.9%	-21.9%[46.1 µM]	1.4%[46.1 µM]	15.4*
CCOC(=O)c1sc(NC(=O)c2cc3c(s2)CCC(C)C3)nc1C (centres undefined)	52.2	-19.8%	-15.6%	0.8%	14.8
Cc1ccc(OCc2cc(C(=O)NC3CCCCC3)no2)cn1	-5.8	-2.6%	nt	nt	8.5
N/C(=N\OC(=O)C12CC3CC(CC(C3)C1)C2)c1ccccn1	42.8*	27.6%	?	?	41.1*
Brc1ccc(-c2noc(C3CCCCC3)n2)cc1	34.1*	-9.9%	3.2%[46.1 µM]	13.5%	14.0*
CCCC(=O)NC(c1ccc(C(C)C)cc1)c1ccc2cccnc2c1O (centres undefined)	-9.5	94.9%	?	4.47µM*	-1.6
Cc1ccc(N(C)S(=O)(=O)c2cccc(C(=O)Nc3nc4ccccc4[nH]3)c2)cc1	39.0*	75.8%	11.6µM*	16.4µM*	36.1*
SMILES	Shiga inhibitor	AMA1 RON2 block	Marburg entry inh	LASV entry inh	CHX counter
CN1CCN(S(=O)(=O)c2ccc(C(=O)Nc3ccccc3)cc2)CC1	62.6*	0.1%	18.3%	-0.1%	19.1*
C[C@@]12CC[C@H]3[C@@H](CCC4=C(O)C(=O)CC[C@]43C)[C@H]1CCC2=O	nt	nt	-5.0%	nt	nt
N#C/C(=N/Nc1ccc(OC(F)(F)F)cc1)C(N)=S	75.4*	64.7%	nt	nt	56.7*
CC(C)(C)c1ccc(Cn2c(=N)n(CC(O)c3ccco3)c3ccccc32)cc1 (centres undefined)	-22.0	-10.9%	11.2µM*	-27.0%	-8.4
CC12C=C(/C=C/c3ccc(Br)cc3)C(C)(C1)C(c1ccc(Br)cc1)CC2=O (centres undefined)	nt	nt	-25.8%[14.2 µM]	nt	nt
O=C(CCc1nnc(COc2ccccc2)o1)NCc1ccccc1	23.7	6.0%	1.6%[46.1 µM]	28.8%[46.1 µM]	11.1
COc1ccc(NC(=O)c2cc3ccccc3oc2=O)cc1	nt	-9.7%	nt	nt	nt
COc1ccc2c(C)c(Cc3ccccc3)c(=O)oc2c1OC	14.3	7.5%	nt	nt	1.2
COCC(=O)NC1CC(C)(C)Cc2c1cnn2-c1ccc(F)cc1 (centres undefined)	14.3	16.3%	nt	nt	10.0
COC(=O)N1C(C)=Cc2ccccc2C1CC(C)=O (centres undefined)	nt	nt	-8.5%[14.2 µM]	nt	nt
COc1ccc(N2CCN(CCCNC(=O)c3ccc4nc(CCc5ccccc5)oc4c3)CC2)cc1	nt	nt	nt	10µM*	nt
CC(=O)Nc1ccc(S(=O)(=O)Nc2nnc(CC(C)(C)C)s2)cc1	76.5*	-8.8%	-6.2%[46.1 µM]	-4.0%	21.5*
N#CNC(=Nc1ccccc1)SCc1ccc(C(=O)O)cc1	-11.6	-10.9%	-0.7%[46.1 µM]	-21.8%	0.6
COc1ccccc1-c1cc(C(=O)N/N=C/c2cccs2)c2ccccc2n1	18.7	5.3%	?	?	-0.1
Cc1cc2nc(-c3ccc(F)cc3)c(CC(C)(C)C)n2c(C)c1Br	nt	19.6%	nt	nt	nt
COCCN1CCN(C(=O)c2ccc3oc(CCCc4ccccc4)nc3c2)CC1	111.8*	20.4%	-2.8%[46.1 µM]	21.0%	22.9*
NNC(=O)c1[nH]c(-c2ccccc2)cc1-c1ccccc1	-11.0	95.9%	nt	nt	-2.1
O=C(Oc1ccc2c(c1)OCC2=O)c1ccccc1	+	2.9%	3.0%	24.4%	44.5*
CC(=O)Nc1cccc(/C(C)=N/NC(=O)c2cccs2)c1	45.8*	12.2%	?	11.0%[46.1 µM]	56.5*
CCOC(=O)c1[nH]nc(N)c1NC(=O)c1ccc(Cl)cc1Cl	22.4	-2.4%	-8.6%	0.5%	26.9*
C/C(=N\Nc1ccc(F)cc1)c1ccncc1	33.7	-3.8%	-35.6%	0.9%	24.1*
COc1ccc(C)cc1NC(=O)CC1COc2ccccc2O1 (centres undefined)	1.4	-22.1%	?	-9.4%	4.2
COc1cc(/C=N/Nc2nc(Nc3ccccc3)nc(N3CCOCC3)n2)ccc1OC(=O)c1ccco1	39.1	8.7%	2.06µM*	?	35.2
CN(C)c1cccc(C(=O)Nc2nc3ccccc3[nH]2)c1	44.0	?	?	?	15.0*
NC(Cc1ccccc1)C(O)c1ccco1 (centres undefined)	20.6	nt	nt	nt	3.7
CCCn1c(SCC(=O)NNC(=O)c2ccc(C)cc2)nnc1C(C)C	-9.9	30.5%	6.9%[46.1 µM]	-0.9%	10.2
O=C(N/N=C/c1cccs1)c1cccc2cc[nH]c12	15.3	21.1%	?	0.1%	-2.0
CCCCCCCCN1C(=O)[C@H](CC(=O)NCc2ccc(C)o2)C[C@@]2(C(=O)OCC)CCC=C12	nt	-19.0%	nt	nt	nt
CCC(C)NC(=O)c1cc(-c2ccccc2O)on1 (centres undefined)	84.4*	-2.7%	nt	nt	52.1*
Cc1ccc(C2C(C#N)=C(N)N(c3cccnc3)C3=C2C(=O)CCC3)s1 (centres undefined)	51.0*	0.0%	4.1%	7.9%	11.4
